Changes are numbered by the printed parent chain.

Holding throughout (assay): protein-binding microarray (PBM); PBM: ~300 nM protein, 6 mM HEPES pH 7.8, 80 mM KCl, 0.5 mM EDTA, 0.5 mM EGTA, 6% glycerol, 35 ng/ul poly-dIdC, 1% milk, 1 h, room temperature; Ap Aiptasia and Nv Nematostella (sea anemones) / Co Capsaspora / Aq Amphimedon (sponge) / Dm Drosophila / Hu human; RHD is the Rel homology domain; high values mean tight binding
Details in all cases: dsDNA, one strand shown

For assay [1], the target named is T1, GST-Ap-NF-kB RHD (Exaiptasia pallida (Aiptasia), UniProt A0A913YAJ5 2-422).
T1 sequence: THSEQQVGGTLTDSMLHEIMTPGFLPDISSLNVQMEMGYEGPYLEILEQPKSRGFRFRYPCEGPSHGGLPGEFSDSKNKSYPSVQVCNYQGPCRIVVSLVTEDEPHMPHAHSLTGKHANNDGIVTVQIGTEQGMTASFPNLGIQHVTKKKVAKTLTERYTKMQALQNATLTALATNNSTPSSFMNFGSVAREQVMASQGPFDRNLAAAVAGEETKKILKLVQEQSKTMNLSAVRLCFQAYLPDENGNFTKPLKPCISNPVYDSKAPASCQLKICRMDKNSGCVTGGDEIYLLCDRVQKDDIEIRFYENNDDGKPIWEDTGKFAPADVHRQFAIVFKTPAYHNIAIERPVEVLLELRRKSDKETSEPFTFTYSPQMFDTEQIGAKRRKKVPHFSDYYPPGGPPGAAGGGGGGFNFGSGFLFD

Assay [2] addresses T2, GST-Nv-NF-kB (Cys allele) (Nematostella vectensis, UniProt E5G601 2-411).
T2 sequence: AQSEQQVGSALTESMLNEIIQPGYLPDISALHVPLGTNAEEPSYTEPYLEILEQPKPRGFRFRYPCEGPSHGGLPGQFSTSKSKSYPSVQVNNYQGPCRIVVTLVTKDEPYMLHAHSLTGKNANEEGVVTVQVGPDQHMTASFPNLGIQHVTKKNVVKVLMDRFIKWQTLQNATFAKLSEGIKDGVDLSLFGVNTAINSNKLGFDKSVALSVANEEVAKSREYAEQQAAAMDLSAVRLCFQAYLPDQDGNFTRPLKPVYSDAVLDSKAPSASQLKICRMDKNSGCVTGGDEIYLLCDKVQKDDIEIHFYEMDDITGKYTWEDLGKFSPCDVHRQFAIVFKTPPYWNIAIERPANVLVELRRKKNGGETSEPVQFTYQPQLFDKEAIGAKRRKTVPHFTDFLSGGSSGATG

Assay [3] concerns the target T3, GST-Nv-NF-kB (Ser allele) (Nematostella vectensis, UniProt A7UNT2 2-411).
T3 sequence: T2 sequence with Q21R, C66S, S207N, E215Q, V217A, E225K, A268E, D399E

Assay [4] addresses T4, GST-Co-NF-kB (Capsaspora owczarzaki, UniProt F1ARL5 200-546).
T4 sequence: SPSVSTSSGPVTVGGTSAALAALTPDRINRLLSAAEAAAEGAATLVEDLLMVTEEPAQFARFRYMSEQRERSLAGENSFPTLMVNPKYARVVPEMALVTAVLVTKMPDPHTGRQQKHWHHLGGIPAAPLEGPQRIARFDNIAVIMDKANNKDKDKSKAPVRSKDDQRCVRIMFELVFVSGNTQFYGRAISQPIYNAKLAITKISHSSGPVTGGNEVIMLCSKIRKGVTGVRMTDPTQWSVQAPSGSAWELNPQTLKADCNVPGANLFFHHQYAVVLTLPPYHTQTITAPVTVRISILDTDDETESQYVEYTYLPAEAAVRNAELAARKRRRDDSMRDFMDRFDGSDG

In assay [5] the target is T5, GST-Dm-Relish (Drosophila melanogaster, UniProt Q94527 99-473).
T5 sequence: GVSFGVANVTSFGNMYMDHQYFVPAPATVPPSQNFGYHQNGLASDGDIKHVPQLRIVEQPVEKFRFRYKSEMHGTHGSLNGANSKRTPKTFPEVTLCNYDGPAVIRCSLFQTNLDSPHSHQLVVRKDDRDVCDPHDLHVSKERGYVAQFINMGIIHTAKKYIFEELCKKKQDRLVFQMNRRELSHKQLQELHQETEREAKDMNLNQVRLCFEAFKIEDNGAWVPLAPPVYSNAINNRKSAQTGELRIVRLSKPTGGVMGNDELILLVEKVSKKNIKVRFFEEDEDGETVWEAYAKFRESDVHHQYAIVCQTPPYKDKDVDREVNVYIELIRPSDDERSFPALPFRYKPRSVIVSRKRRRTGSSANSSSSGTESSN

Assay [6] has as its target T6, GST-Aq-NF-kB (Amphimedon queenslandica, UniProt A9Y5G7 2-389).
T6 sequence: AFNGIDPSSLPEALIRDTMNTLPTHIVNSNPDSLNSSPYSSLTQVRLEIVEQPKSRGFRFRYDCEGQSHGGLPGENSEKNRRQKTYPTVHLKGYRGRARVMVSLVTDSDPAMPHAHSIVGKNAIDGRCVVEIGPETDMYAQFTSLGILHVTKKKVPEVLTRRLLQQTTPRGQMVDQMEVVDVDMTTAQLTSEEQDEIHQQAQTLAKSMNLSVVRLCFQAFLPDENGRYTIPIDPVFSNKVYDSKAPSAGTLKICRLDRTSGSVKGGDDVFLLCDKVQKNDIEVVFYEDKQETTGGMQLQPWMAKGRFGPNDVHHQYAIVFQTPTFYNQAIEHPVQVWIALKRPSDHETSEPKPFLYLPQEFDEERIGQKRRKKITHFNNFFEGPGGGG

For assay [7], the target named is GST-Hu-p50 (Homo sapiens, UniProt P19838 7-356).
GST-Hu-p50, sequence (P19838 7-356): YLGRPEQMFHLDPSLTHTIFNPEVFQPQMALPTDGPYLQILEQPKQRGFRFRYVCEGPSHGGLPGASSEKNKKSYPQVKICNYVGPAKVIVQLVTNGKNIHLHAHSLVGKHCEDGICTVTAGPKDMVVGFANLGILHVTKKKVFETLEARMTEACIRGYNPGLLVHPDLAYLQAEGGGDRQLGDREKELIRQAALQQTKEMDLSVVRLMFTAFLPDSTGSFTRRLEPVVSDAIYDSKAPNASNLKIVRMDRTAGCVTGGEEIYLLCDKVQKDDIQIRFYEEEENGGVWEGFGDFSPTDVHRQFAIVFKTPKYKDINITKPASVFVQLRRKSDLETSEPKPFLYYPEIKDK

In the case of “CCGATTAACATCAAGACTTCCCCTGATGTTAATCGGGTCTTGATTCGCTTGACGCTGCTG”, the binding signal in assay [1] was determined as 6.45 z-score; in assay [2] it was 7.56 z-score; in assay [3], 7.93 z-score; in assay [4], 5.12 z-score; in assay [5], 7.71 z-score; in assay [6] it was 6.38 z-score. Moreover, the binding signal in assay [7] was 5.95 z-score.
Turning to “CCGATTAACATCAGGGGATTCTATGATGTTAATCGGGTCTTGATTCGCTTGACGCTGCTG”, the binding signal was found to be 8.9 z-score in assay [1]; 9.25 z-score in assay [2]; 11.1 z-score in assay [3]; 3.26 z-score in assay [4]; 7.72 z-score in assay [5]; 6.2 z-score in assay [6]. This sequence also came in with a binding signal in assay [7] of 6.98 z-score.
On to “CCGATTAACATCAAATACCCCCATGATGTTAATCGGGTCTTGATTCGCTTGACGCTGCTG”, for which the binding signal in assay [1] came to 6.79 z-score; in assay [2], 4.49 z-score; in assay [3], 4.86 z-score; in assay [4] it was 5.57 z-score; in assay [5], 3.98 z-score; in assay [6], 4.48 z-score. The same sequence yielded a binding signal in assay [7] of 5.11 z-score.
As for “CCGATTAACATCAAGTTCCCCCATGATGTTAATCGGGTCTTGATTCGCTTGACGCTGCTG”, the binding signal was determined as 7.14 z-score in assay [1]; 6.4 z-score in assay [2]; 6.97 z-score in assay [3]; 10.1 z-score in assay [4]; 4.93 z-score in assay [5]; 5.56 z-score in assay [6]. The same sequence came in with a binding signal in assay [7] of 6.24 z-score.
In the case of “CCGATTAACATCACCTTTTTCCCTGATGTTAATCGGGTCTTGATTCGCTTGACGCTGCTG”, the binding signal in assay [1] was 3.29 z-score; in assay [2], 4.53 z-score; in assay [3], 6.24 z-score; in assay [4], 5.31 z-score; in assay [5], 1.92 z-score; in assay [6], 3.4 z-score. The binding signal in assay [7] stood at 4.16 z-score.
As to “CCGATTAACATCACAAATTACCCTGATGTTAATCGGGTCTTGATTCGCTTGACGCTGCTG”, the binding signal in assay [1] was 3.66 z-score; in assay [2], 5.32 z-score; in assay [3], 5.44 z-score; in assay [4] it was 3.35 z-score; in assay [5] it was 3.01 z-score; in assay [6] it was 4.95 z-score. This sequence also showed a binding signal in assay [7] of 4.07 z-score.
For the sequence “CCGATTAACATCAGGGGATTGGATGATGTTAATCGGGTCTTGATTCGCTTGACGCTGCTG”, the binding signal in assay [1] was 4.77 z-score; in assay [2] it was 4.99 z-score; in assay [3] it was 6.52 z-score; in assay [4], 2.06 z-score; in assay [5] it was 2.73 z-score; in assay [6], 3.69 z-score. For the same sequence, the binding signal in assay [7] amounted to 4.98 z-score.
On to “CCGATTAACATCAAAATTCCCCTTGATGTTAATCGGGTCTTGATTCGCTTGACGCTGCTG”, for which the binding signal in assay [1] came to 10.1 z-score; in assay [2], 12.5 z-score; in assay [3], 14.2 z-score; in assay [4] it was 7.63 z-score; in assay [5], 9.78 z-score; in assay [6], 9.63 z-score. The same sequence displayed a binding signal in assay [7] of 8.23 z-score.
Regarding “CCGATTAACATCAGGGGAAGTACTGATGTTAATCGGGTCTTGATTCGCTTGACGCTGCTG”, the binding signal came to 7.14 z-score in assay [1]; 8.22 z-score in assay [2]; 9.13 z-score in assay [3]; 5.32 z-score in assay [4]; 10.7 z-score in assay [5]; 7.89 z-score in assay [6]. In assay [7], this sequence came in with a binding signal of 6.9 z-score.
Regarding “CCGATTAACATCAGGGGGTTCCATGATGTTAATCGGGTCTTGATTCGCTTGACGCTGCTG”, the binding signal in assay [1] is 7.79 z-score; in assay [2] it was 5.3 z-score; in assay [3], 5.6 z-score; in assay [4] it was 1.97 z-score; in assay [5], 9.47 z-score; in assay [6], 6.05 z-score. The sequence further registered a binding signal in assay [7] of 5.73 z-score.
Take “CCGATTAACATCAGGGAATCTTATGATGTTAATCGGGTCTTGATTCGCTTGACGCTGCTG”: the binding signal in assay [1] is 3.7 z-score; in assay [2], 4.66 z-score; in assay [3] it was 4.86 z-score; in assay [4] it was 3.74 z-score; in assay [5], 2.95 z-score; in assay [6], 5.5 z-score. Also, in assay [7], the binding signal stood at 4.29 z-score.
For the sequence “CCGATTAACATCAGAATCTCCCCTGATGTTAATCGGGTCTTGATTCGCTTGACGCTGCTG”, the binding signal came out at 7.81 z-score in assay [1]; 6.42 z-score in assay [2]; 6.73 z-score in assay [3]; 6.25 z-score in assay [4]; 3.02 z-score in assay [5]; 5.81 z-score in assay [6]. Further, the binding signal in assay [7] was determined as 5.32 z-score.
As for “CCGATTAACATCAATAATTCCCCTGATGTTAATCGGGTCTTGATTCGCTTGACGCTGCTG”, the binding signal in assay [1] was determined as 8.52 z-score; in assay [2], 10.6 z-score; in assay [3], 11.8 z-score; in assay [4], 8.63 z-score; in assay [5] it was 7.98 z-score; in assay [6] it was 7.59 z-score. Also, the binding signal in assay [7] turned out to be 6.96 z-score.

These data come from publication PMC5700166.
